Active and inactive are the calls of the source.
Experiments:
[1] = tested on: Plasmodium falciparum Sir2 (PF13_0152, Sir2A); assay: pfSir2 binders on small-molecule microarrays, primary screen, biochemical, small-molecule microarray, 635 nm fluorescence (AID 1098); settings: small-molecule microarray binding, fluorescence 635 nm; higher = more signal;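 further: score merges spot fluorescence intensity with its signal-to-noise ratio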
[2] = small-molecule microarray binders of probe aDKK1, primary screen, biochemical, biotinylated probe, 635/667 nm fluorescence (AID 1099); settings: higher = more signal;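 further: score merges 667nm spot fluorescence with signal to noise across triplicate slides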
[3] = small-molecule microarray binders of probe aCHRDL2, primary screen, biochemical, biotinylated probe, 635/667 nm fluorescence (AID 1100); settings: higher = more signal
[4] = splicing luciferase reporter signal modulators, primary screen, spliceosome inhibition project, cell-based, HEK293, splice +/- reporter (AID 1101); settings: luminescence, 24 h, higher = more signal, called active from +8 up or from −8 down;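 further: HEK293 cells carrying a splicing-competent luciferase reporter gene; test concentration not given here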
[5] = biological target: Fibroblast growth factor 10 (Homo sapiens) (UniProt O15520); assay: FGF10 binders on small-molecule microarrays, primary screen, biochemical, small-molecule microarray, 635 nm fluorescence (AID 1102); settings: FGF10 binding, fluorescence 635 nm, higher = more signal
[6] = tested on: glycogen synthase kinase-3 (GSK3A per assay name; protocol says GSK3B); assay: GSK3 binders on small-molecule microarrays, primary screen, biochemical, small-molecule microarray, 635 nm fluorescence, GSK3A (AID 1103); settings: small-molecule microarray binding, fluorescence 635 nm; higher = more signal; further: the record names both GSK3A and GSK3B
[7] = biological target: Epidermal growth factor receptor (Homo sapiens) (UniProt P00533); assay: EGFR binders on small-molecule microarrays, primary screen, biochemical, small-molecule microarray, 635 nm fluorescence (AID 1104); settings: EGFR binding, higher = more signal;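 further: score merges 667 nm emission intensity with spot signal to noise over triplicate slides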
[8] = biological target: Follistatin-related protein 3 (Homo sapiens) (UniProt O95633); assay: FSTL3 binders on small-molecule microarrays, primary screen, biochemical, small-molecule microarray, 635 nm fluorescence (AID 1105); settings: FSTL3 binding, higher = more signal;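 further: score merges emission near 667 nm and signal to noise per printed spot across three slides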
[9] = biological target: Dickkopf-related protein 1 (Homo sapiens) (UniProt O94907); assay: DKK1 binders on small-molecule microarrays, primary screen, biochemical, small-molecule microarray, 635 nm fluorescence scan (AID 1106); settings: DKK1 binding, higher = more signal;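 further: score merges emission near 667 nm with signal to noise over three replicate slides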
[10] = tested on: Inhibin beta A chain (activin A); assay: INHBA (activin A) binders on microarrays, primary screen, biochemical, small-molecule microarray, 635 nm fluorescence scan (AID 1107); settings: small-molecule microarray binding, higher = more signal;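 further: mouse activin A protein probed at 4.33 µg/mL on printed slides; score merges bound-protein fluorescence near 667 nm with spot signal-to-noise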
[11] = tested on: Human papillomavirus type 1a protein E7 (residues 44-93); assay: HPV1a E7 fragment binders on microarrays, primary screen, biochemical, small-molecule microarray, residues 44-93, 635 nm fluorescence (AID 1108); settings: small-molecule microarray binding, fluorescence 635 nm; higher = more signal;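 further: E7 fragment applied at 1 µg/mL in TBST for 1 h at 4 C; score combines spot fluorescence with its signal to noise ratio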
[12] = modulators of HCV replicon luciferase signal, primary screen, HCV replication inhibitor project, Huh7 cells, luciferase reporter (AID 1109); settings: 48 h, higher = more signal;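 further: huh7 hepatoma cells harbouring a luciferase neomycin HCV replicon reporter; luciferase luminescence as measure of HCV replicon replication; test concentration not given here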
[13] = biological target: Left-right determination factor 2 (Homo sapiens) (UniProt O00292); assay: LEFTY2 binders on small-molecule microarrays, primary screen, biochemical, small-molecule microarray, 635 nm fluorescence scan (AID 1110); settings: LEFTY2 binding, higher = more signal
[14] = biological target: Calmodulin-1 (Homo sapiens) (UniProt P0DP23); assay: CALM1 binders on microarrays, EGTA buffer, profiling panel, biochemical, small-molecule microarray, Cy5-labelled CALM1 (AID 1111); settings: Cy5-CALM1 binding fluorescence, higher = more signal;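 further: labelled calmodulin applied in Tris saline Tween buffer holding calcium plus EGTA and DTT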
[15] = biological target: Calmodulin-1 (Homo sapiens) (UniProt P0DP23); assay: calcium-bound CALM1 binders on microarrays, profiling panel, artefact control for SMM control-protein annotation, biochemical, small-molecule microarray, Cy5-labelled CALM1, plus calcium (AID 1112); settings: Cy5-CALM1 binding fluorescence, higher = more signal;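 further: score merges spot fluorescence with signal to noise from triplicate slides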
[16] = small-molecule microarray binders of probe aWnt5a, primary screen, biochemical, biotinylated probe, 635/667 nm fluorescence (AID 1113); settings: higher = more signal;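 further: score merges 667 nm fluorescence intensity with signal-to-noise per printed feature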
[17] = small-molecule microarray binders of probe aShh, primary screen, biochemical, biotinylated probe, 635/667 nm fluorescence (AID 1114); settings: higher = more signal;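 further: probe is biotin-labelled aShh protein from a stem cell growth factor screen; measures binding of labelled protein to compounds printed on the slide; score merges feature fluorescence at 667 nm with signal-to-noise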
[18] = small-molecule microarray binders of probe aNog, primary screen, biochemical, biotinylated probe, 635/667 nm fluorescence (AID 1115); settings: higher = more signal;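 further: probe is biotinylated aNog protein used at 0.15 µg/mL for 1 h at 4 C; z-score combines 667 nm fluorescence of each spot with its signal to noise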
[19] = biological target: Torsin-1A-interacting protein 1 (Homo sapiens) (UniProt Q5JTV8); assay: LAP1 binders from COS7 cell lysate, primary screen, small-molecule microarray, 635/667 nm fluorescence (AID 1116); settings: COS7-hLAP1 lysate binding, 635 nm fluorescence, higher = more signal
[20] = biological target: Alpha-bungarotoxin (Bungarus multicinctus) (UniProt P60615); assay: alpha-bungarotoxin binders on microarray, profiling panel, artefact control for SMM control protein annotation, biochemical, small-molecule microarray, Alexa647 label, 635/667 nm fluorescence (AID 1117); settings: alpha-BTX-A647 binding fluorescence, higher = more signal
Sequence of Alpha-bungarotoxin (Bungarus multicinctus) (P60615 whole entry, looked up): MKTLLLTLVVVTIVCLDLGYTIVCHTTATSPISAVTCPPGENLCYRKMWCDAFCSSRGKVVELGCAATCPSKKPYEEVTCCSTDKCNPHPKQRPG

Sequence of Dickkopf-related protein 1 (Homo sapiens) (O94907 whole entry, looked up): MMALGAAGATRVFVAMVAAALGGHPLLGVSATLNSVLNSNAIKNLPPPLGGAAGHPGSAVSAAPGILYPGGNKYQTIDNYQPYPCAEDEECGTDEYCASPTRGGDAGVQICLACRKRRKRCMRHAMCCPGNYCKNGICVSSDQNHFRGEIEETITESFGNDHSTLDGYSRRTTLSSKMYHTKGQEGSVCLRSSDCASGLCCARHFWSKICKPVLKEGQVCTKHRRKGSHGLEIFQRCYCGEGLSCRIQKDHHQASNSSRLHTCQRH
Sequence of Follistatin-related protein 3 (Homo sapiens) (O95633 whole entry, looked up): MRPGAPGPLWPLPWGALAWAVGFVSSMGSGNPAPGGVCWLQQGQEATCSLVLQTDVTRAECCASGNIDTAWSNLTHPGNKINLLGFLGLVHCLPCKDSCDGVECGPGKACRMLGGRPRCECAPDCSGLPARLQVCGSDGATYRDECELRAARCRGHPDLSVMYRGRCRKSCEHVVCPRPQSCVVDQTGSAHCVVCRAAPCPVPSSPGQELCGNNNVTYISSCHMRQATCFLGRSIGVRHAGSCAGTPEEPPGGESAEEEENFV
Sequence of Left-right determination factor 2 (Homo sapiens) (O00292 whole entry, looked up): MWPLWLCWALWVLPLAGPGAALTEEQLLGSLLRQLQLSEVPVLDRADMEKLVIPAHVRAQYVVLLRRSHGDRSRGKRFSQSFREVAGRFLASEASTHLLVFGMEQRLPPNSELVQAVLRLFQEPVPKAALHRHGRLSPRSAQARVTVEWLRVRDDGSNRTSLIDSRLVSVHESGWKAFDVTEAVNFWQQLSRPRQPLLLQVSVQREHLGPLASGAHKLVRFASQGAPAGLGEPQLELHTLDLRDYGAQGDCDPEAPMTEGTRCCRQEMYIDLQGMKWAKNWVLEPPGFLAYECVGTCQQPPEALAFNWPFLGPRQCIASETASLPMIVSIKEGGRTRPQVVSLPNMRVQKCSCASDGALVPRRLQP
Sequence of Epidermal growth factor receptor (Homo sapiens) (P00533 whole entry, looked up): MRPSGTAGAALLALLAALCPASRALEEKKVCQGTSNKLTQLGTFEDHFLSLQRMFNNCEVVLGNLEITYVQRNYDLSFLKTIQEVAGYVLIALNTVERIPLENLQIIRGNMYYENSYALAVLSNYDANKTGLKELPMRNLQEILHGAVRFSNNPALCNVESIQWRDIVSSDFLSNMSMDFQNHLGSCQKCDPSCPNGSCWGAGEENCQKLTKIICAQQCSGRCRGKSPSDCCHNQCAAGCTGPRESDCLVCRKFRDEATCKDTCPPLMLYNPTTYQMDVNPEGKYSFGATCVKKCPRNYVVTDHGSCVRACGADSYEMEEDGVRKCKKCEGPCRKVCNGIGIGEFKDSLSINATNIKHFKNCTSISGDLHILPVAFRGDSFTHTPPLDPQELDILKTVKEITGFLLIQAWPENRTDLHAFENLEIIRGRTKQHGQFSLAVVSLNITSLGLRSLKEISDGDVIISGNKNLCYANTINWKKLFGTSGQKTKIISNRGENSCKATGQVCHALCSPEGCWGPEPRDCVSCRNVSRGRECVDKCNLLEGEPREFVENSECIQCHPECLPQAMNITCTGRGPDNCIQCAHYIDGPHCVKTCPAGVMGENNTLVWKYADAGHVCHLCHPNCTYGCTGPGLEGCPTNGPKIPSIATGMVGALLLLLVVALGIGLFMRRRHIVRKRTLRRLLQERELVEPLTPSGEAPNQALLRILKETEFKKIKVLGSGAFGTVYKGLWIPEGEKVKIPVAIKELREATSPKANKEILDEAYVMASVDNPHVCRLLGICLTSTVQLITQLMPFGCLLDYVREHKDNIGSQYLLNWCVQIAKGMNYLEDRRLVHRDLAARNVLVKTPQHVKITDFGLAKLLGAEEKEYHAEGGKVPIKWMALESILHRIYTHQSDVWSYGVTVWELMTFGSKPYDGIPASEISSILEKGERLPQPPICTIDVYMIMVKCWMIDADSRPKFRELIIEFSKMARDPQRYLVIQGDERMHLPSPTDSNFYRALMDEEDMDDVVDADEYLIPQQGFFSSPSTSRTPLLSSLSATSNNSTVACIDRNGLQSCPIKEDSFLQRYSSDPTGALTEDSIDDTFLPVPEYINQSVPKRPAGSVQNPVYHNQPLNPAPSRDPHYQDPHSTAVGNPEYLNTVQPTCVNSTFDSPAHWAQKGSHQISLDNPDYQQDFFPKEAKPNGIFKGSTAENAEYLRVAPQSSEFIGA
Sequence of Fibroblast growth factor 10 (Homo sapiens) (O15520 whole entry, looked up): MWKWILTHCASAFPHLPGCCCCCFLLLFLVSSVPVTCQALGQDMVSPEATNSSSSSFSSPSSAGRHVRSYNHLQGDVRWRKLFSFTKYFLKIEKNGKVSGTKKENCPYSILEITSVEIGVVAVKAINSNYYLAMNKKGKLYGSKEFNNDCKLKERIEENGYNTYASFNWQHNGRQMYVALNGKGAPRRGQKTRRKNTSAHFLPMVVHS
Sequence of Torsin-1A-interacting protein 1 (Homo sapiens) (Q5JTV8 whole entry, looked up): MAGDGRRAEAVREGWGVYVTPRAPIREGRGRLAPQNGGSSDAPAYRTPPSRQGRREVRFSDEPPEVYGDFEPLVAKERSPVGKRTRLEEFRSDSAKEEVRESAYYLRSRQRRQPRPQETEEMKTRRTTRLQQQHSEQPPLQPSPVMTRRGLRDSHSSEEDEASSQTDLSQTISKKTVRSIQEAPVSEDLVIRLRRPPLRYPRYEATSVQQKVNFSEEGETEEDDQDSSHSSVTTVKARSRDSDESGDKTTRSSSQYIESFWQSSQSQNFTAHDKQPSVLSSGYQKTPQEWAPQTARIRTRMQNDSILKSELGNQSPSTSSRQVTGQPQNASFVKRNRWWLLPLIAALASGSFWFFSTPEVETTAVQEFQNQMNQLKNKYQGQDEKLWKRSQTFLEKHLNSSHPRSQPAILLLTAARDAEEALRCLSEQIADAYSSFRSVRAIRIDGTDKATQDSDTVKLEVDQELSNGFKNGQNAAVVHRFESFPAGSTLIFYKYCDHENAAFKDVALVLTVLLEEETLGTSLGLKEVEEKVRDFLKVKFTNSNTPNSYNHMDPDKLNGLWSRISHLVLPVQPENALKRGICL

Row | Structure (SMILES) | composite z-score [1] | composite z-score [2] | composite z-score [3] | z-score [4] | composite z-score [5] | composite z-score [6] | composite z-score [7] | composite z-score [8] | composite z-score [9] | composite z-score [10] | composite z-score [11] | z-score [12] | composite z-score [13] | composite z-score [14] | composite z-score [15] | composite z-score [16] | composite z-score [17] | composite z-score [18] | composite z-score [19] | composite z-score [20]
1 | O=C1O[C@H](c2ccccc2)[C@H](c2ccccc2)N2[C@H]1[C@@H](C(=O)N1CCCCCCC1)[C@]1(C(=O)Nc3ccc(C#CC4=CCCCC4)cc31)[C@H]2c1ccc(OCCO)cc1 | 1.87 | 2.63 | 1.36 | -1.68 (inactive) | 1.46 | 1.36 | 1.68 | 1.66 | 2.4 | 1.88 | 1.54 | -2.06 | 1.63 | 2.6 | 1.28 | 1.32 | 3.1 | 2.93 | 3.47 | 3.42
2 | CN(C)CCCCCCNC(=O)[C@H]1C[C@H]2C(=O)N[C@@H](CCCCN)C(=O)N2[C@H]1c1cccc(OCCO)c1 | 1.99 | 3.01 | 1.72 | -0.361 (inactive) | 1.43 | 1.48 | 1.63 | 1.65 | 2.49 | 1.43 | 1.56 | 0.386 | 1.71 | 1.99 | 1.16 | 1.06 | 2.92 | 3.26 | 4.54 | 2.52
3 | CO[C@H]1O[C@H](CO)[C@@H](OC(=O)Nc2ccc(Oc3ccccc3)cc2)[C@H](OC(=O)Nc2ccc3c(c2)OCO3)[C@H]1OC(=O)Nc1ccc2c(c1)OCO2 | 1.26 | 0.86 | 0.992 | -1.61 (inactive) | 1.33 | 1.31 | 0.318 | 1.2 | 0.612 | 0.944 | 1.3 | -0.289 | 0.467 | 1.96 | -0.207 | 0.105 | -0.183 | 0.414 | 1.62 | 2.13
4 | O=C1O[C@@H](c2ccccc2)[C@@H](c2ccccc2)N2[C@@H](c3ccccc3OCCO)[C@]3(C(=O)Nc4ccc(C#CC5=CCCCC5)cc43)[C@@H](C(=O)N3CCCCCCC3)[C@H]12 | 2.01 | 2.94 | 1.63 | -1.06 (inactive) | 1.54 | 1.39 | 1.81 | 1.75 | 2.56 | 1.8 | 1.52 | -3.29 | 1.74 | 3.02 | 1.72 | 1.4 | 3.21 | 3.35 | 5.37 | 3.65
5 | CC(C)C[C@@H]1NC(=O)[C@@H]2C[C@H](C(=O)O)[C@H](c3cccc(OCCO)c3)N2C1=O | 0.881 | -0.212 | 0.598 | -0.358 (inactive) | -0.246 | 0.12 | -0.242 | 0.152 | -0.176 | -0.513 | -0.366 | 0.148 | -0.312 | 0.26 | 0.758 | -0.147 | -0.199 | -0.066 | 0.517 | -0.937
6 | C=C(/C(=C/C[C@H](OC(C)=O)c1ccccc1OCCO)c1cnc2ccccc2c1)C(C)C | 1.55 | 0.955 | -0.269 | 0.0118 (inactive) | 0.53 | 0.311 | -0.306 | 1.04 | 0.304 | 1.87 | 0.101 | -2.42 | -0.0274 | 0.361 | -0.378 | -0.034 | 0.184 | -0.036 | 0.327 | 1.19
7 | COc1cc(Br)cc(C(O)C2C=CC3C(=O)N(C)C(=O)C3N2N2CCCCC2)c1OC (stereo not given) | 0.787 | 0.655 | 0.895 | 1.09 (inactive) | -0.582 | -0.524 | -1.23 | -1.06 | -1.26 | 0.613 | 0.207 | -0.0024 | -1.31 | -0.104 | 0.315 | -0.0735 | 0.304 | 0.69 | 1.09 | -0.251
8 | O=C1C[C@@](C(=O)NCC(F)(F)F)(c2ccc([N+](=O)[O-])cc2)[C@@H](c2ccc(CO)cc2I)N1C1CCCCC1 | 0.47 | 0.0918 | 0.574 | 0.0169 (inactive) | 1.09 | 1.18 | 0.515 | 0.995 | 0.155 | 0.539 | 1.47 | -2.54 | 0.386 | 0.511 | 0.074 | -0.0758 | -0.181 | 0.437 | 1.62 | 0.0759
9 | COCCOC(=O)N1C(=O)[C@@]2(c3cc(C#CC4(O)CCCCCC4)ccc31)[C@H](c1ccccc1OCCO)N1[C@H](c3ccccc3)[C@H](c3ccccc3)OC(=O)[C@H]1[C@@H]2C(=O)N1CCN(c2ncccn2)CC1 | 0.892 | 0.0468 | -0.0635 | 0.514 (inactive) | 1.12 | 1.03 | 0.484 | 1.18 | 0.991 | 0.244 | 0.0525 | -2.18 | 0.46 | 0.156 | -0.0855 | -0.0944 | 0.0328 | 0.612 | 1.35 | 0.509
10 | N#Cc1ccc(NN2C(C(O)C(c3ccccc3)c3ccccc3)C=CC3C(=O)N(c4ccccc4)C(=O)C32)cc1 (stereo not given) | 0.793 | 0.609 | 0.725 | -0.327 (inactive) | 1.2 | 1.28 | -0.0158 | 0.864 | -1.06 | 0.0017 | 1.46 | -0.734 | 0.0908 | 1.87 | 0.609 | 0.0768 | 0.392 | 1.72 | 0.307 | 1.91

Source: PubChem BioAssay
